# Data published in the supplement of paper PMC4166925.
# ± gives the standard deviation of the averaged measurements. The full ranking holds about 33,000 sequences; the median of “E-score (dimensionless, -0.5 to 0.5)” is about -0.049, and the highest 2% start at about 0.37. Only a selection was taken, and the highest values are over-represented in it overall.
# System: T1, PmTbr T-box DNA-binding domain (GST fusion)
# T1 sequence: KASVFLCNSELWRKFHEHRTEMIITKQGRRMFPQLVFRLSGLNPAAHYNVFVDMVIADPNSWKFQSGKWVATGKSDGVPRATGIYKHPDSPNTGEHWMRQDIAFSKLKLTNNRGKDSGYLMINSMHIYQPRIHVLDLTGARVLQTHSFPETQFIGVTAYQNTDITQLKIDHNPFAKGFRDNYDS
# Assay: PBM E-score of 8-mer (E-score (dimensionless, -0.5 to 0.5)); Tbr is Tbrain of the sea star Patiria miniata (Pm) or the sea urchin Strongylocentrotus purpuratus (Sp); higher = stronger binding preference
# Details: the construct has about 5 more residues each side
# Procedure, shortened: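 Using the Universal PBM Analysis Suite, every ungapped 8-mer received an enrichment E-score averaged over duplicate arrays. Probe intensities came from double-stranded Universal Agilent oligonucleotide arrays incubated with 200 nM GST-fused Tbr T-box DNA-binding domain in PBS (pH 7.5). That protein was expressed in BL21 E. coli at 20 °C and purified by glutathione affinity chromatography.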
row,Sequence,PBM E-score of 8-mer
1,CCACGCTA,-0.0567 ± 0.028
2,GCTCGCAC,0.42 ± 0.025
3,AGCGCGAT,0.291 ± 0.0076
4,ACACTCCT,0.228 ± 0.019
5,GTCGTCAC,0.3318 ± 0.0028
6,ATAAGTGG,0.124 ± 0.042
7,GGTGTTGA,0.4746 ± 0.0036
8,CATCACAG,0.109 ± 0.038
9,CCAGGTAC,-0.105 ± 0.1
10,GAAGTGAC,0.379 ± 0.017
11,AGGCGTCG,0.353 ± 0.029
12,CTCACCTC,0.449 ± 0.009
13,GCAGGTAA,-0.0867 ± 0.05
14,GGAGAGGA,-0.1 ± 0.0036
15,CCACACAA,0.0617 ± 0.024
16,CTTTGTCC,0.109 ± 0.0064
17,GTCAAACA,-0.0272 ± 0.074
18,GTTGACGA,0.211 ± 0.012
19,GATGGTCA,-0.26 ± 0.0048
20,CGCACACC,0.325 ± 0.022
21,ACACGTAG,0.206 ± 0.0044
22,AGATGTGC,0.163 ± 0.018
23,CTTCGCGC,0.3742 ± 0.0014

row,Sequence,PBM E-score of 8-mer
1,GGTTGACA,0.3518 ± 0.0019
2,CGCACAAA,0.00904 ± 0.0019
3,GAGTCACA,0.237 ± 0.0075
4,ATCAAGCC,-0.0171 ± 0.049
5,CGTGTCGA,0.288 ± 0.052
6,CCACCTGC,0.299 ± 0.02
7,CATCAAGA,-0.245 ± 0.022
8,ACTGTCAT,0.163 ± 0.037
9,GTGACGAA,0.371 ± 0.014
10,ACCACGTG,0.169 ± 0.053
11,AAGATCTC,0.061 ± 0.054
12,CGGGTGCC,0.247 ± 0.024
13,TACACTCA,-0.0251 ± 0.036
14,GGAAACCA,-0.1389 ± 0.00081
15,AGTTGTTA,0.388 ± 0.011
16,CGGTTAGA,-0.182 ± 0.026
17,CTCGGGAC,-0.18 ± 0.058
18,AGGACACG,-0.0089 ± 0.017
19,AGCAGGGA,0.00886 ± 0.045
20,GATTACGA,-0.00232 ± 0.07
21,CAATCGCG,0.269 ± 0.026
22,CAGCAATC,-0.21244 ± 7.8e-05
23,CATCAGGG,-0.024 ± 0.045

row,Sequence,PBM E-score of 8-mer
1,GCATGTAA,-0.124 ± 0.0041
2,ATTCTGAG,-0.131 ± 0.012
3,ATGTGTGC,0.219 ± 0.016
4,CTCGACAA,0.131 ± 0.017
5,ATTTCACC,0.167 ± 0.058
6,AAGGTGAA,0.185 ± 0.013
7,ACGTAATA,-0.234 ± 0.071
8,AAACATTC,-0.0525 ± 0.037
9,CAGTGAGA,0.181 ± 0.028
10,AGGGTGTA,0.317 ± 0.0034
11,CGCCAAGC,0.0166 ± 0.082
12,CACCTCAA,0.395 ± 0.022
13,GGGTGCCA,0.426 ± 0.011
14,AGCATCCC,-0.136 ± 0.039
15,GATGGCGA,0.1142 ± 0.00067
16,ATTCGCAC,0.4784 ± 0.002
17,CGCGAAAG,0.3697 ± 0.0008
18,TCTTCCCA,0.114 ± 0.031
19,AATCGCAC,0.381 ± 0.0051
20,TCTTAGCA,0.2 ± 0.017
21,ACAAGTAT,0.112 ± 0.028
22,CTCGACAC,0.387 ± 0.029
23,CTTTGTGA,0.028 ± 0.0037

row,Sequence,PBM E-score of 8-mer
1,AGGAGGTG,0.428 ± 0.0078
2,ACGTGTAA,0.31 ± 0.0077
3,CTTCAATC,0.0436 ± 0.043
4,GGGTGAAA,0.0558 ± 0.043
5,TGAGGGAA,-0.0537 ± 0.066
6,CCGTGTCA,0.236 ± 0.0063
7,GCGTGAGA,0.368 ± 0.021
8,AGTGTTAT,0.397 ± 0.016
9,CGAATGGC,0.0367 ± 0.0062
10,AGAAGGTC,-0.315 ± 0.034
11,AGGTGCTC,0.0655 ± 0.042
12,GTCCAATA,-0.21 ± 0.0092
13,CCACCTCA,0.229 ± 0.039
14,ATCACCTC,0.4197 ± 0.00045
15,GACACATA,0.322 ± 0.038
16,AAATCTAG,-0.091 ± 0.019
17,ATATTGCC,-0.106 ± 0.095
18,CAGTAAAC,-0.125 ± 0.0037
19,CGCGCGAA,0.3963 ± 0.00041
20,CACCACCA,0.201 ± 0.034
21,TGTGCGAA,0.448 ± 0.0066
22,AAGGCCAT,-0.225 ± 0.0052
23,GCACCTAA,0.373 ± 0.016

row,Sequence,PBM E-score of 8-mer
1,ACAACACG,0.251 ± 0.017
2,AGTGCGTA,0.146 ± 0.048
3,CGACCAAC,0.00547 ± 0.043
4,TCGTGAAA,0.279 ± 0.018
5,ACAAGCTA,-0.0967 ± 0.014
6,AATTCACG,0.365 ± 0.0071
7,ACTGACAA,0.166 ± 0.009
8,CCGCTATC,0.177 ± 0.0022
9,ATAGGTGA,0.345 ± 0.028
10,ATGCCCAC,-0.186 ± 0.051
11,AAGAGCGC,-0.188 ± 0.004
12,GATGACAC,0.36 ± 0.02
13,AAGGGTGA,0.19 ± 0.0034
14,GGGTGTCA,0.472 ± 0.0071
15,GGTGTCTA,0.376 ± 0.007
16,ATGGTGTA,0.104 ± 0.021
17,ACTCTTTC,-0.00346 ± 0.013
18,CTCCCGTA,-0.1898 ± 0.001
19,GTTGTCGA,0.241 ± 0.021
20,ACCTCACG,0.269 ± 0.038
21,ACACACCT,0.445 ± 0.0069
22,AAGGCCGA,-0.191 ± 0.09
23,CTACATGA,-0.0685 ± 0.044
